DRD3 agonist – D3 dopamine receptor (human) agonism. P35462. D3R DiscoveRx beta-arrestin cells, luminescence, 90 min. max activation, %. 410,000 tested, 0.58% active. AID 652048; in the data active means max activation above about 30%
Target sequence (P35462 whole entry, looked up): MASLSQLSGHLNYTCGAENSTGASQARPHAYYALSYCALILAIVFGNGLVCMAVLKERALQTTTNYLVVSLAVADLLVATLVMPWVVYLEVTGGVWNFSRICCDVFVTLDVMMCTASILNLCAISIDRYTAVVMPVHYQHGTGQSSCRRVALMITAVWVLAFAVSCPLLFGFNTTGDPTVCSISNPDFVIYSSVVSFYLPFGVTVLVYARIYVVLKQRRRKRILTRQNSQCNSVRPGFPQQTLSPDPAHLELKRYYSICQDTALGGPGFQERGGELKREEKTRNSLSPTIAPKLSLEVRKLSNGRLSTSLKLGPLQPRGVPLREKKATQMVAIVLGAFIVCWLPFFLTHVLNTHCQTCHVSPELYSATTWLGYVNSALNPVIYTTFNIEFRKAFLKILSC
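Cells at 1500/well, incubated overnight, then treated with pinned compounds (dopamine as control) for 90 min at 37 degrees C. DiscoveRx reagent added for 30 - 60 minutes at room temperature; luminescence read.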
D1 antag – blocks dopamine activation of the human D1 receptor | P21728 | HEK293 TREx D1 cells, calcium flux, dopamine EC80; stronger effect = lower value | activity change, negative = inhibition, % at 10 µM | 360,000 tested, 3.2% active; in the data active means activity change below about -30%
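Tetracycline-induced HEK293 T-REx cells with force-coupled D1 receptor were loaded with a no-wash calcium dye. Compound was added after a 10 s baseline and read kinetically for 180 s; EC80 dopamine was then added and calcium flux followed another 180 s.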
DRD3 antagonist – blocks the human D3 dopamine receptor; AID 652054; max response, negative = inhibition, %; 360,000 tested, 2.5% active; D3R cells, DiscoveRx beta-arrestin luminescence, antagonist mode; stronger effect = lower value; in the data active means max response below about -50%; inconclusive means no clear call, values can overlap the other calls
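Cells expressing the human receptor were seeded at 1500 cells/well, incubated overnight at 37 degrees C in 5% CO2, then exposed to library compounds with dopamine controls for 90 minutes at 37 degrees C before luminescent detection.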
D1 ag – activates the human D1 dopamine receptor; P21728; HEK293 T-REx D1 cells, calcium flux, agonist mode; activation, % at 2 µM; 360,000 tested, 1% active; AID 504660; in the data active means activation above about 30%
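Tetracycline-induced HEK293 TREx D1 cells, force-coupled to calcium signalling, were dye-loaded with a no-wash calcium kit. Compound was pin-added after a 10 s baseline. Fluorescence was read kinetically at 1 cycle/s for 180 s, with calcium rises flagged as agonism.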
D1 PAM – enhances dopamine response at the human D1 receptor; P21728; potentiation, % at 10 µM; 360,000 tested, 0.036% active; HEK293 TREx D1 cells, calcium flux, dopamine EC20 potentiation; AID 504651; in the data active means potentiation above about 30%
A number is an active result; n = inactive; u = inconclusive; x = not tested or not shown. Sampled rows, rich in hits. Any-hit rate of the full collection: about 6.1%.

SMILES	DRD3 agonist	D1 antag	DRD3 antagonist	D1 ag	D1 PAM
COc1ccc(S(=O)(=O)NCC(c2ccco2)N2CCN(c3ccc(F)cc3)CC2)cc1C (stereo unspecified)	n	x	x	n	n
CCOC(=O)N1CCN(Cc2nc3c(c(=O)n(C)c(=O)n3C)n2Cc2cc(C)ccc2C)CC1	x	-32	x	n	n
CCOc1ccc(C2=NC(c3ccncc3)=Nc3ccc(C)cc3N2)cc1OCC	n	n	x	n	n
COc1ccc(CN(C)CCc2ccccn2)cc1OC	n	n	-76	n	n
N#Cc1ccc(OCCN2CCc3ccccc3C2)cc1	n	x	-79	x	x
O=C(NCc1ccncc1)c1cn(-c2ccccc2)nc1-c1cccnc1	n	n	n	n	n
O=C1/C(=C/c2ccncc2)SC(=S)N1C1CCS(=O)(=O)C1 (stereo unspecified)	n	n	n	n	n
CCN1CCCC1CN(Cc1cc2ccc(C)cc2[nH]c1=O)C(=S)Nc1cccc(OC)c1 (stereo unspecified)	n	n	-88.2	n	n
CCOC(=O)/C(C#N)=C\c1cc(C)n(-c2ccccc2)c1C	n	n	n	n	n
CCN1CCN(C(=O)C2c3cc(OC)c(OC)cc3C(=O)N3CCc4ccccc4C23)CC1 (stereo unspecified)	n	n	n	n	n
Cc1ccc(Oc2cnc3ccccc3n2)cc1	n	n	n	n	n
CC(=O)c1cccc(NC(=O)CSCc2ccc(Br)cc2)c1	n	-33	n	n	n
Cc1ccc(-n2c(=O)c3c(cnn3C)n(CC(=O)Nc3c(C)cccc3C)c2=O)cc1	n	n	x	n	n
O=S(=O)(NCc1ccccc1Cl)c1ccc(-n2cnnn2)cc1	n	n	n	n	n
CCOC(=O)C1=C(CN2CC(C)CC(C)C2)NC(=O)NC1c1ccc2c(c1)OCO2 (stereo unspecified)	n	n	n	31	n
Cc1cccc(C)c1NC(=O)CSc1n[nH]c(=O)n1C1CC1	n	x	n	x	x
Cc1ccc(S(=O)(=O)N2CCN(Cc3ccc4c(c3)OCO4)CC2)cc1	n	n	x	n	n
O=C1CC(N2CCN(c3cccc(C(F)(F)F)c3)CC2)C(=O)N1c1ccccc1 (stereo unspecified)	n	n	n	53.4	n
Cc1ccc(S(=O)(=O)N(CC(O)CN2CCCCC2)c2ccccc2)cc1 (stereo unspecified)	n	n	u	n	n
Cc1cccc(-c2cc(C(=O)O)c3c(-c4ccc(F)cc4)[nH]nc3n2)c1	n	n	x	n	n
CCOC(=O)c1c(C)oc2ccc(OCc3cc(C(=O)OC)oc3C)cc12	32.9	n	n	n	n
C/C(=N\Nc1ccc([N+](=O)[O-])cc1)c1ccc2c(c1)OCO2	n	-38.3	n	37.7	n
CN(C(=O)COc1ccccc1C(=O)NCCOc1ccccc1)c1ccccc1	30.1	n	n	n	n
CN(Cc1ccccc1)S(=O)(=O)c1ccc(-c2cnc(C3CC3)o2)cc1	n	n	x	n	n
O=c1c2cc(NC(=S)NC3CC3)ccc2nc2n1CCCCC2	n	-38	n	n	n
SMILES	DRD3 agonist	D1 antag	DRD3 antagonist	D1 ag	D1 PAM
COc1ccccc1CNCC(O)Cn1c2ccccc2c2ccccc21 (stereo unspecified)	n	n	n	90	n
O=C(Nc1c2c(nn1-c1ccc(F)cc1)CS(=O)C2)c1ccc2c(c1)OCO2 (stereo unspecified)	n	n	n	n	n
Cc1ccc(Cl)cc1NC(=O)Cn1cc(S(=O)(=O)Cc2ccccc2Cl)c2ccccc21	n	n	x	n	n
COc1ccc(NC(=O)CCCn2c(=O)c3sccc3n(Cc3ccccc3)c2=O)cc1	n	-34	n	n	n
Cc1ccc(N/C(N)=N/c2nc(CSc3nnc(N)s3)cc(=O)[nH]2)cc1	n	-34.0	n	n	n
O=C(NCCCNC1CCCCC1)c1ccc(/C=N/O)nc1	n	n	-60	n	n
Cc1cc(C(=O)N/N=C/c2cc(Cl)cc([N+](=O)[O-])c2O)n[nH]1	n	n	n	n	n
O=C(O)Cc1ccc(NC(=S)NCc2ccco2)cc1	n	-40	n	n	n
Cc1cccn2c(=O)cc(CSc3nnc(NC(=O)COc4ccc(F)cc4)s3)nc12	n	n	x	n	n
Nc1c(Br)cc(Br)c2cccnc12	x	n	x	n	n
CCCNc1ccc(S(=O)(=O)N(CC)CC)cn1	n	n	n	n	n

High-throughput results (PubChem BioAssay)
